Out of some 360,000 compounds screened, about 17,000 (4.7%) were called active. Roughly 5% stayed inconclusive and do not appear here. This excerpt belongs to a sample that is enriched for actives. Values without a mark were called inactive. Rule as the data show it: active = activity change below about -50%; inconclusive = mostly about -30% to -49%; inactive = weaker than that.
% is scaled to controls: 0 for no effect and ±100 for the full control effect.

The nature of this assay: qHTS for Inhibitors of Inflammasome Signaling: IL-1-beta AlphaLISA Primary Screen. The settings on record: THP-1 LPS/ATP IL-1B secretion, 16 h; at 57.5 µM, active compounds read low. The method in brief:
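Secreted IL-1B measured by AlphaLISA bead assay after 16 h compound exposure of THP-1 cells; compounds (final up to 57.5 uM) added 1 h before LPS (250 ng/mL) and ATP (1.25 mM) stimulation; lower signal means less secretion.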
As for `COc1ccccc1CNC(=O)CCCN1C(=O)NC2(CCCC2)C1=O`, the activity change was 10.6%. For `C/C=C/c1ccc(OCC(O)CN2CCCCCCC2)c(OC)c1` (centres undefined), the activity change is -53.6% (active). For `Cc1ccccc1CSc1nnc(-c2ccccn2)n1N`, the activity change was -29.8%.

Take `O=C1CS(=O)CN1c1ccc(Oc2ccccc2)cc1` (centres undefined): the activity change was 15%. In the case of `COC(=O)C[C@H]1C[C@@H]2c3cc(NC(=O)Nc4ccccc4)ccc3O[C@@H]2[C@@H](CO)O1` it was 9.89%. For the molecule `COc1cc(CNC2CCCCC2)c(Br)cc1OC1CCCC1`, the activity change was -64.3% (active). Turning to `CN(C)C(CNC(=O)c1ccc(OCc2cn3ccccc3n2)cc1)c1ccco1` (centres undefined), the activity change was 3.62%.

In the case of `CCCCn1nnnc1C1(C)CCC(=O)N1Cc1ccc(OC)c(OC)c1` (centres undefined), the activity change was 0%. In the case of `COc1cccc2sc(N(CCCN(C)C)C(=O)C(c3ccccc3)c3ccccc3)nc12` it was -104% (active); in that of `Clc1cccc(-c2nc3nc4ccccc4nc3n2Cc2ccco2)c1`, -17.2%; in that of `Cc1ccc(-n2nc(C)c(/C=N/NC(=O)c3cccs3)c2Cl)cc1`, -8.79%. `O=C(Cc1ccc(Cl)cc1)c1ccccc1`: the activity change is -14.1%. Regarding `O=C(/C=C/c1ccc2c(c1)OCCO2)c1ccc(O)cc1`, the activity change is -103% (active). In the case of `CCCc1cc(=S)n2c([nH]c3ccccc32)c1C#N` it was -9.7%; in that of `Cc1ccc([C@@H]2CC(=O)[C@@H]3CN(S(=O)(=O)c4ccc(C)cc4)[C@H](c4ccccc4F)C[C@@H]3N2S(=O)(=O)c2ccc(Cl)cc2)cc1`, 0%; in that of `Nc1cc(C(=O)N2CCN(c3ccccc3Cl)CC2)ccc1N1CC2CC(C1)c1cccc(=O)n1C2` (centres undefined), 14.2%. Take `c1ccc(Nc2nc(N3CCOCC3)c3ccccc3n2)cc1`: the activity change is -109% (active). Turning to `O=[N+]([O-])c1ccc(CN2CC(N3CC=CC3)CS2(=O)=O)cc1` (centres undefined), the activity change was -24.5%. In the case of `Cc1cccc(NC(=O)COC(=O)CCc2ccccc2)c1C` it was 5.72%; in that of `COc1ccccc1C(=O)Nc1ccccc1C(=O)Nc1ccccc1`, -4.71%; in that of `COc1cc(CN2CCNC(=O)C2CC(=O)NCCc2ncccc2C)cc(OC)c1` (centres undefined), 16.2%.

On to `CCN(CC)c1ccc(C(=O)N/N=C(\C)c2cccc(OC)c2)cc1`, for which the activity change is 96.6%. In the case of `O=C(Cc1ccc(-c2ccccc2)cc1)NC(c1ccccc1)c1ccccc1` it was 18.8%; in that of `N=c1n(CCc2ccccc2)c2ccccc2n1Cc1ccccc1F`, -81.4% (active); in that of `COc1cccc(/C=C/C(=O)OCC(=O)N2CCCc3ccccc32)c1`, -0.538%. On to `COc1ccc2c(c1)C(=O)Nc1cc(Cl)ccc1N2`, for which the activity change is -52.1% (active). Regarding `C(=N\Nc1ccc2ccccc2n1)/c1ccc2c(c1)OCO2`, the activity change was -9.79%.

As for `Cc1nnc(N(Cc2ccco2)C(=O)c2ccno2)s1`, the activity change is -16.2%. `CC(C)N1C(=O)c2ccccc2NC(=O)C1C(=O)NCc1cccs1` (centres undefined): the activity change is 0%. Regarding `CCOC(=O)[C@]12CCCC=C1N(Cc1ccc3c(c1)OCO3)C(=O)[C@H](CC(=O)N1CCN(C(=O)c3ccco3)CC1)C2`, the activity change was -17.6%. On to `CC1Cc2[nH][nH]c(=O)c2C(C2CCCC2)O1` (centres undefined), for which the activity change is 16.7%. Take `CCNC(=O)CN(c1ccc(C)cc1)S(=O)(=O)c1ccc(SC)cc1`: the activity change was -55.3% (active). As for `Cc1ccc(C2=NN(C(=O)CSc3nc(N)cc(N)n3)C(c3ccco3)C2)cc1` (centres undefined), the activity change was -23.3%. `Oc1cc2c(cc1O)CN(C(=S)NCCc1ccc(Cl)cc1)CCC2`: the activity change is -66.9% (active). With `COc1ccccc1NC(=O)Nc1nc(CC(=O)Nc2ccccc2F)cs1`, the activity change was -1.21%. The same measure for `CCCCN1CC(COc2ccccc2)Oc2cccc(F)c2S1(=O)=O` (centres undefined): -1.95%; for `O=C(NCc1ccco1)c1cccc(-c2ccc3nncn3c2)c1`: 0%. On to `COc1cc(C)c(CN2CCN(C(=O)CCC(=O)c3ccc(C)s3)CC2)cc1OC`, for which the activity change is -4.16%. Regarding `CN1C(=O)/C(=C/c2ccco2)SC1=Nc1cccc(C(=O)O)c1`, the activity change was 18.8%. Consider `O=C(O)c1ccccc1-c1cccc2nncn12`, for which the activity change is -10.3%. Regarding `CN(Cc1c(F)cccc1Cl)C(=O)COC(=O)Cn1cnc2ccccc2c1=O`, the activity change is 12.8%. `O=c1cc(N2CCCCC2)c(-c2ccccc2)nn1Cc1cccc(F)c1`: the activity change was -2.53%.

In the case of `Cc1cc(C)nc(NNC2=CC(=O)CC(C)(C)C2)n1`, the activity change was 31.9%. In the case of `COc1cccc(C(NC(C)=O)c2nc(-c3ccccc3OC)cs2)c1` (centres undefined) it was 9.34%; in that of `O=C1c2cccnc2C(=O)N1Cc1cccs1`, 21.3%; in that of `CC(C)(C)OC(=O)NNc1c2ccccc2nc2ccccc12`, -75.9% (active). For the molecule `COc1ccc(C(C)(O)c2nc(-c3cc(F)cc(F)c3)cs2)cc1` (centres undefined), the activity change is 42.9%. In the case of `COc1ccc(CCNC(=O)Nc2ccc3c(c2)c(=O)n(C)n3C)cc1OC`, the activity change was -16.8%. `CCc1nc2c(OCc3ccccc3)cccn2c1N(C)C(=O)c1ccco1`: the activity change was -17.3%. In the case of `CNc1nc(=O)n(C2CCCO2)cc1C` (centres undefined), the activity change was -1.08%.

With `Cc1ccc(-c2csc(NCCc3nc4cc(Cl)c(Cl)cc4n3CCOCCO)n2)cc1`, the activity change was -12.6%. In the case of `c1ccc2c(c1)OC1OC2Oc2ccccc21`, the activity change is 10.9%.

In the case of `CC1CN(C(=O)c2ccc([N+](=O)[O-])s2)CC(C)O1` (centres undefined), the activity change was 22.4%. Take `O=C(NNC1=C(C(=O)C(F)(F)F)CCC1)c1ccncc1`: the activity change is 28.1%.

As for `O=C(CN1C(=O)NC2(CCCCC2)C1=O)NCCC1=CCCCC1`, the activity change is 21.6%. The same measure for `COc1cccc(NC(=O)Nc2ccc(F)cc2)c1`: -27.3%; for `CCCNC(=O)C1(C)CCN(C(=O)c2ccccc2OC(F)(F)F)C1` (centres undefined): 15.8%; for `Cc1cccc(NC(=O)CSC(N)=O)c1C`: -90.9% (active). For `CC(=O)OCC(COC(C)=O)OC(C)=O`, the activity change is 12.6%.
